Sampled rows, rich in hits. Any-hit rate of the full collection: about 1.3%.
Phagocyt inh – inhibitors of macrophage phagocytosis, primary screen, imaging, J774A.1 cells, IgG beads; inhibition, % at 5 µM; J774A.1 macrophage IgG-bead phagocytosis; AID 1029, 2008; actives 0.07% (n = 110,000);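 active = inhibition above the mean of the plate negative controls plus 5 SD, cut at about 13% in these data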;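 also: phagocytic index as fraction of beads internalized from green versus red external bead signal; plate controls were DMSO negative control for no effect and cytochalasin-D positive control for full effect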
GALR2 agonist – GALR2 receptor agonists, primary screen, cell-based; AID 803, 2007; activation, % (concentration not given with the values); GALR2-expressing cells, agonist activation read-out; Galanin receptor type 2 (Homo sapiens), O43603; actives 0.48% (n = 140,000); in the data active = activation above about 5%, passing the limit was not always enough;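 also: 0% = vehicle buffer wells and 100% = reference agonist at full effect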
Target sequence (O43603 whole entry, looked up): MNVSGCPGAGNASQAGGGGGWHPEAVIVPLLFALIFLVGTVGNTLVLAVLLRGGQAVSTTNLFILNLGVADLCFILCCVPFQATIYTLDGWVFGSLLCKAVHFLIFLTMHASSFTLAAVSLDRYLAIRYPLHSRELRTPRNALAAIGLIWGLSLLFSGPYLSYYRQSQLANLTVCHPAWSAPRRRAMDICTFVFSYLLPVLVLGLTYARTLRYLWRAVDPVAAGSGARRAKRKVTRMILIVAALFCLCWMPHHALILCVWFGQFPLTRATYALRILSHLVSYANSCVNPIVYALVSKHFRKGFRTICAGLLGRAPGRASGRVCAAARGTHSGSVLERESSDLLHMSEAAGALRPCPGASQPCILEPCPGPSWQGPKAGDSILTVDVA
S1P2 ag – S1P2 receptor agonists, primary screen, cell-based; actives 0.46% (n = 97,000); activation, % at 4.5 µM; AID 729, 2007; S1P2-expressing cell line, agonist reporter read-out; in the data active = activation above about 16%;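 also: 0% = vehicle low control and 100% = maximal reference agonist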
S1P2 antag – human S1P2 receptor antagonists, primary screen, cell-based. Sphingosine 1-phosphate receptor 2 (Homo sapiens), O95136. cell-based S1P2 antagonist assay, inhibition at 5 uM. inhibition, % at 5 µM. actives 0.21% (n = 97,000). AID 736, 2007; in the data active = inhibition above about 45%;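 also: CRE beta-lactamase reporter cells expressing human S1P2 stimulated with S1P; 0% = agonist at EC80 alone and 100% = agonist plus reference antagonist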
GALR2 antag – GALR2 antagonists in receptor-expressing cells, primary screen; Galanin receptor type 2 (Homo sapiens), O43603; antagonist mode; inhibition, % at 4 µM; actives 0.39% (n = 140,000);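 also: cells stimulated with galanin 1-16 at roughly its EC80; 0% = agonist challenge control and 100% = basal control without agonist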
GALR2 ant conf – GALR2 antagonists, retest of hits, confirmation, cell-based; GALR2-expressing cells, antagonist mode, inhibition; shares compounds with GALR2 antag; AID 866, 2007; inhibition, % at 4 µM; actives 60% (n = 480);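 also: cells stimulated with galanin at about its EC80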
BLA inh counter – inhibitors of NFAT-driven beta-lactamase reporter, confirmation, counter-screen for GALR2 antagonist project, CHO NFAT-bla cells, FRET readout | actives 36% (n = 480) | AID 867, 2007 | inhibition, % at 4.2 µM | shares compounds with GALR2 antag | thapsigargin-stimulated;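 active = inhibition above the mean inhibition across tested compounds plus 3 SD, cut at about 27% in these data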;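 also: 0% = 500 nM thapsigargin stimulated wells and 100% = unstimulated BSA only wells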
Numbers without * were called inactive; . = no result given; ! = not confirmed by another sample. Rule as the data show it, unless noted: active = inhibition above about 27%; inactive = the rest.

SMILES | Phagocyt inh | GALR2 agonist | S1P2 ag | S1P2 antag | GALR2 antag | GALR2 ant conf | BLA inh counter
CCN(CC)S(=O)(=O)c1ccc(C(=O)NNC(=O)C2CCN(S(=O)(=O)c3ccc(Cl)cc3)CC2)cc1 | 3 | -1 | . | . | -1 | . | .
c1cc2c(cc1Nc1nc(-c3ccc4c(c3)OCO4)cs1)OCCO2 | 1 | -1 | -5 | 22 | 0 | . | .
Cc1cc(N/N=C/c2ccc(O)c(C)c2O)nc(-c2ccccc2O)n1 | -10 | -2 | . | . | 31* | 33* | 12
Cc1ccc(Cl)c(NC(=O)COC(=O)c2ccccc2C(=O)c2ccc(Cl)c([N+](=O)[O-])c2)c1Cl | 0 | 1 | . | . | 69* | 80* | 71*
COc1cc2nc(C)sc2cc1SC | 0 | -1 | . | . | 27* | 8 | 4
Cc1cccc(S(=O)(=O)Nc2nc3ccccc3nc2NCc2ccc3c(c2)OCO3)c1 | -14 | -1 | . | . | 13 | . | .
CC(NC(=O)OC(C)(C)C)C(=O)Oc1cc2oc(=O)cc(-c3ccccc3)c2cc1Cl (configuration not stated) | 0 | 1 | -8 | 46 | 32* | 29* | 40*
O=S(=O)(NCc1ccncc1)c1ccc(Br)s1 | -2 | -2 | . | . | 37* | 44* | 8
O=C(O)CNS(=O)(=O)c1ccc(Br)s1 | 1 | -1 | . | . | 9 | . | .
CC(=O)c1ccc(N2CCN(C(=O)COc3ccc(F)cc3)CC2)c(F)c1 | -1 | -2 | . | . | 28* | 8 | -2
CC(Cc1cccs1)NC(=O)Nc1ccc(F)cc1 (configuration not stated) | 3 | -3 | -5 | 4 | 28* | 12 | 9
Cc1nn(C)c(C)c1N1C(=O)c2cccc3c(N)ccc(c23)C1=O | -5 | -1 | . | . | 32* | 20 | 25
CC(=O)c1c(C)[nH]c(C(=O)OCC(=O)Nc2ccc(C)cc2[N+](=O)[O-])c1C | . | -1 | . | . | 40* | 49* | 11
COc1ccc(COc2cc(-c3cccc(OC)c3)nc3ccc(NC(=O)c4ccc(N(C)C)cc4)cc23)cc1 | . | -3 | . | . | 27* | 16 | 10
CCCC(C)NC(=O)c1ccc(OCc2ccc(Cl)cc2)c(OC)c1 (configuration not stated) | -17 | 4 | . | . | 7 | . | .
O=C(CCC(=O)Nc1ccccc1)NNC(=O)COc1ccccc1 | -3 | -2 | . | . | 3 | . | .
O=C(NCC(=O)N1CCCC1C(=O)O)OC1CCCCC1 (configuration not stated) | -2 | -3 | -6 | 4 | 5 | . | .
CCOc1ccc(CC(=NCCc2ccccc2)C2=C(O)CC(C)(C)CC2=O)cc1OCC | -1 | -1 | . | . | 3 | . | .
